{"source": "the OligoGym collection", "data": [{"target": "C8orf86", "assay": "pooled miR-30 sensor sort-seq; sequence = guide strand", "conditions": "shRNA", "values": [{"sequence": "TCTTTGTCTCTCTGTTCGCTGC", "sensor-assay potency score (higher = more potent)": -0.625}, {"sequence": "TTCTAATCAACTCCTCAGCTGG", "sensor-assay potency score (higher = more potent)": -0.81}, {"sequence": "TAATTCAGGAGTTCTGGGCGGG", "sensor-assay potency score (higher = more potent)": 0.0945}, {"sequence": "TTTGAAGAAACCACAGATGCGA", "sensor-assay potency score (higher = more potent)": 0.17}]}, {"target": "C9orf100", "assay": "pooled miR-30 sensor sort-seq; sequence = guide strand", "conditions": "shRNA", "values": [{"sequence": "TTGATGGTCAGGGCTGTTGGGA", "sensor-assay potency score (higher = more potent)": -1.1}, {"sequence": "TTATAGAGCTCCAAGTGGCGGC", "sensor-assay potency score (higher = more potent)": -0.479}, {"sequence": "TCGGTCTCTAGCAGCTCCCGGG", "sensor-assay potency score (higher = more potent)": -1.38}, {"sequence": "TTCTTGGTAGCGCCGCTCGGTC", "sensor-assay potency score (higher = more potent)": -1.6}, {"sequence": "AAATTGGTTATAGAGCTCCAAG", "sensor-assay potency score (higher = more potent)": -1.5}, {"sequence": "TAAGCAGTAGCTTCTCATGAGG", "sensor-assay potency score (higher = more potent)": -1.31}, {"sequence": "TTGGTTATAGAGCTCCAAGTGG", "sensor-assay potency score (higher = more potent)": -0.209}, {"sequence": "TCAGACTGTGGTACCAGCGTGA", "sensor-assay potency score (higher = more potent)": 0.191}, {"sequence": "TATTTTTCTTTAGCTGCTCCTG", "sensor-assay potency score (higher = more potent)": -0.997}, {"sequence": "TTTCTTTAGCTGCTCCTGCAGG", "sensor-assay potency score (higher = more potent)": -0.717}, {"sequence": "TGAAGCCGTACAAACCTCCGGA", "sensor-assay potency score (higher = more potent)": 0.131}, {"sequence": "ATCTGGAGTAGCTTGGTCCAGG", "sensor-assay potency score (higher = more potent)": -1.26}]}]}
